# High-throughput results deposited in PubChem by National Center for Advancing Translational Sciences (NCATS).
# Sfp inh: Sfp phosphopantetheinyl transferase inhibition | Potency, µM, hits mostly inhibitors | AID 1490 | Q9F4F7 | Biochemical Sfp PPTase activity, qHTS | hit rate 3.5% among 310,000;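 also: the enzyme is Sfp with the accession as filed and its product quenches rhodamine fluorescence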
#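 Step 1, compound plus 15 nM Sfp-PPTase, 15 min, room temperature. Step 2, add rhodamine-CoA (5 uM) and BHQ-2-YbbR (12.5 uM). Step 3, read 525/598 nm fluorescence at 0 and 30 min.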
# ELG1 repair inh: blocks ELG1-dependent DNA repair in HEK293T cells | HEK293T ELG1-luciferase reporter, luminescence, 16 h; DNA damage induced by 5-fluorouridine | hit rate 2.3% among 330,000 | AID 504467 | Potency, µM (titrated, usually from 46.1 µM), hits mostly inhibitors; also: nearly all actives have a fitted effect of over 55% in size
#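 Cells (2,000 per well) received 5-fluorouridine plus test compound or DMSO and were incubated 16 hr at 37 °C, 5% CO2. Luciferase activity was read by luminescence 30 min after ONE-Glo addition; signal suppression marked inhibition of damage-induced ELG1 function.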
# Giardia killer: Giardia lamblia killing | Giardia lamblia trophozoite viability | activity change, % at 7.66 µM, hits read low | hit rate 0.15% among 340,000; in the data active = activity change below about -80%; inconclusive = between about -30% and that limit;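 also: parasites exposed to compound for two days anaerobically before the ATP read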
#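 Trophozoites 100 cells/well + cpd; 48 hrs, 37 deg C, anaerobic. ATPLite 1-Step added, 15-30 min RT, luminescence read (ATP-based viability).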
# FBPA coupling cs: coupling enzyme interference in Giardia aldolase counter-screen; coupling enzyme system counterscreen, AmpLite Red fluorescence; activity change, negative = inhibition, % at 58.2 µM, hits read low; hit rate 0.67% among 290,000; AID 2472; in the data active = activity change below about -30%
#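 First, compound is pin-transferred into glyceraldehyde-3-phosphate coupling-enzyme reagent at 57.5 uM final and held 10 min at RT. Next, substrate, coupling system and AmpLite Red are added. After 20 min RT, fluorescence (525/598 nm) is read.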
# ELG1 FLuc counter: luciferase inhibition in cell-free luciferin readout for ELG1 hits | hit rate 3% among 350 | cell-free firefly luciferase luminescence counter-screen, ViewLux | shares compounds with ELG1 repair inh | Potency, µM (top dose mostly 46.1 µM), actives largely listed as inhibitors
# ELG1-Luc inh: inhibits ELG1-dependent DNA repair in HEK293T cells, confirmed. AID 624248. HEK293T ELG1-luciferase levels, luminescence; cells co-treated with 5-fluorouridine. Potency, µM (series often up to 46.1 µM), actives largely listed as inhibitors. shares compounds with ELG1 repair inh. hit rate 68% among 670; also: nearly all actives have a fitted effect of over 55% in size
# ELG1-Luc MMS: MMS-stimulated human ELG1 repair inhibition, confirmed; hit rate 53% among 670; shares compounds with ELG1 repair inh; HEK293T luciferase-tagged ELG1 level, MMS stimulated; Potency, µM (top dose mostly 46.1 µM), hits mostly inhibitors; also: nearly all actives have a fitted effect of over 60% in size
# ELG1 5FU viab: confirmation of ELG1 repair inhibitors: viability with 5FU; cell viability with 5-FU, ELG1-dependent repair; Potency, µM (highest dose often 46.1 µM), most hits filed as cytotoxic; 670 tested, under 10 active; shares compounds with ELG1 repair inh;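 also: ELG1-luc HEK293T cells cotreated with 5-fluorouridine at 10 µM final; viability measured 16 h after compound addition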
# ELG1 MMS viab: confirmation of ELG1 repair inhibitors: viability with MMS. Cell viability with MMS, ELG1-dependent DNA repair. AID 624251. hit rate 33% among 670. Potency, µM (titrated, usually from 46.1 µM), hits mostly cytotoxic. shares compounds with ELG1 repair inh;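 also: ELG1-luc HEK293T cells co-treated with 10 µM MMS; viability read 16 h after compound addition; nearly all actives have a fitted effect of over 60% in size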
# Cell viab unstim: counter-screen for ELG1 repair inhibitors: unstimulated cell viability | hit rate 8% among 900 | Potency, µM (titrated, usually from 45.9 µM), hits mostly cytotoxic | AID 624252 | shares compounds with ELG1 repair inh | cell viability counter-screen, unstimulated, luminescence;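 also: compound exposure lasted 16 hours before reading; nearly all actives have a fitted effect of over 55% in size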
# FLuc enzyme: firefly luciferase inhibition counter-screen. hit rate 10% among 350. purified firefly luciferase, luminescence counter-screen. shares compounds with ELG1 repair inh. Potency, µM (top dose mostly 57.5 µM), most hits filed as inhibitors
# Numbers stand for hits; 0 = inactive; ? = inconclusive; - = not tested or not shown. Compounds with a hit are over-represented: about 5.5% of the library has one in this group of screens. Unless noted, calls follow the shape of the dose curve; as a rule, active = well fitted curve in the direction sought with a large enough effect; inconclusive = small, poorly fitted or top-dose-only effect, or another doubt; inactive = no such curve, though single readings can be large; an effect the other way counts as inactive or inconclusive.
SMILES,Sfp inh,ELG1 repair inh,Giardia killer,FBPA coupling cs,ELG1-Luc inh,ELG1-Luc MMS,ELG1 5FU viab,ELG1 MMS viab,Cell viab unstim,others
COc1ccc2ccccc2c1/C=N/NC(=S)Nc1cc(S(=O)(=O)N2CCOCC2)ccc1N1CCOCC1,0,1.6µM,0,0,?,0,?,?,0,
Cc1ccc(N(C(=O)c2csnn2)C(C(=O)NC2CCCCC2)c2ccncc2)c(C)c1 (configuration not stated),0,0,0,0,-,-,-,-,-,
CC(C)(C)OC(=O)NCCCCCNC(=O)c1nc[nH]c1C(=O)NCCCCCNC(=O)OC(C)(C)C,-,2.59µM,0,-,6.28µM,14.1µM,?,28.1µM,15.8µM,
CCSc1nnc(NC(=O)c2csc(C)c2)s1,0,?,0,0,-,-,-,-,0,ELG1 FLuc counter=0;FLuc enzyme=?
O=C1c2cc(F)ccc2-n2c1nc1ccccc1c2=O,0,0.184µM,?,0,19.9µM,1.12µM,0,1.77µM,?,ELG1 FLuc counter=0;FLuc enzyme=0
CC(=O)C1CCC2C3CC=C4CC(O)CC[C@@]4(C)C3CC[C@]12C (some centres not stated),0,-,-,0,-,-,-,-,-,
CCn1c2c(c(=N)c3c1CCC3)CCCC2,0,?,0,0,-,-,-,-,-,
CN(Cc1ccccc1)Cc1ccccc1C(O)c1ccccc1 (configuration not stated),-,-,0,-,-,-,-,-,-,
C=CCC(O)c1ccccc1 (configuration not stated),0,-,-,0,-,-,-,-,-,
O=C(NCc1cccnc1)c1ccc(NC(=O)c2ccc(Br)cc2)cc1,0,2.3µM,0,0,0,0.025µM,0,0.025µM,0,
O=C(CSc1nc2scc(-c3ccccc3)c2c(=O)[nH]1)N1CCOCC1,0,0,0,-,-,-,-,-,-,
CC(=O)c1cccc(NC(=O)C(C)OC(=O)c2ccc(-n3cnnn3)cc2)c1 (configuration not stated),-,0,0,-,-,-,-,-,-,
CCCn1c(-c2ccc(F)cc2)nc2c(NCCCN(C)C)nc(C)nc21,0,-,-,0,-,-,-,-,-,
COc1ccccc1CNS(=O)(=O)c1ccc(-n2cnnn2)c(OC)c1,0,0,0,0,-,-,-,-,-,
CC(C)(C)OC(=O)NCCCCCNC(=O)c1nc[nH]c1C(=O)NCC(=O)OCc1ccccc1,-,2.59µM,0,-,7.91µM,11.2µM,0,22.3µM,17.7µM,
COc1ccc(CCc2nnc(CCC(=O)N(C)Cc3ccnc4ccccc34)o2)cc1,0,?,0,0,?,7.1µM,0,6.3µM,?,
O=C(/C=C\c1cn(-c2ccccc2)nc1-c1ccc2c(c1)OCCO2)N1CCOCC1,0,3.26µM,0,0,1.58µM,?,?,?,0,
Cc1ccc(C(c2c(C)nn(-c3ccccc3)c2N)c2c(C)nn(-c3ccccc3)c2N)cc1,0,?,0,0,-,-,-,-,-,
CC(/C=C/C(=O)c1ccc(C)cc1)=C\c1ccccc1,?,?,0,0,-,-,-,-,-,
O=C(Nc1ccc(N2CCOCC2)cc1)c1cccc(S(=O)(=O)N2CCCCCC2)c1,0,3.3µM,0,0,?,7.9µM,0,7.9µM,?,
Cc1ccc(-c2nc3c(c(SCC(=O)Nc4cccc(C(=O)O)c4)n2)Cc2cccc(C)c2O3)cc1,-,-,-,-,0,0,0,?,0,ELG1 FLuc counter=0;FLuc enzyme=?
COc1ccc(OCC(=O)Nn2c(-c3ccc(C)cc3)nc3ccccc3c2=O)cc1,0,0,0,0,-,-,-,-,-,
COc1ccccc1-c1nc2c(c(SCC(=O)N3CCCCC3)n1)Cc1c(CO)cnc(C)c1O2,0,8.2µM,0,0,10µM,?,?,?,?,ELG1 FLuc counter=0;FLuc enzyme=0
CN1CCN(c2ncc3nc(-c4cc(F)cc(F)c4)c(=O)n(-c4ccccc4)c3n2)CC1,0,-,-,0,-,-,-,-,-,
C=CCNC(=O)N1CCCC(N2CCN(c3ccccc3OC)CC2)C1 (configuration not stated),0,0,0,0,-,-,-,-,-,
SMILES,Sfp inh,ELG1 repair inh,Giardia killer,FBPA coupling cs,ELG1-Luc inh,ELG1-Luc MMS,ELG1 5FU viab,ELG1 MMS viab,Cell viab unstim,others
COc1cc(-c2cc(C(=O)Nc3ccc(S(=O)(=O)NCc4ccco4)cc3)c3ccccc3n2)cc(OC)c1OC,0,2.6µM,0,0,2µM,4µM,?,0,0,
O=[N+]([O-])c1ccc(O)c(Nc2ncnc3ccccc23)c1,0,0,0,0,-,-,-,-,-,
CC(=O)Nc1ccc(NC(=O)C(C)OC(=O)/C=C/c2cn(-c3ccccc3)nc2-c2cccnc2)cc1 (configuration not stated),0,1.6µM,0,0,0.79µM,25µM,?,25µM,?,
CN(C)c1ccc(N=Nc2ccc(/C=C/c3ccnc4ccccc34)cc2)cc1,-,-,-,-,-,-,-,-,?,
CCN(CC)S(=O)(=O)c1ccc(N2CCOCC2)c(NC(=O)c2cc(-c3ccccn3)nc3ccccc23)c1,0,1.8µM,0,0,4.4µM,5µM,0,10µM,?,
OCC1OC(n2cnc3c(=S)nc[nH]c32)C(O)C1O (configuration not stated),3.5µM,-,0,0,?,?,?,?,6.3µM,ELG1 FLuc counter=0;FLuc enzyme=0
Cc1c(C(=O)Nc2ccc(F)cc2)oc2ccc(S(=O)(=O)N3CCC4(CC3)OCCO4)cc12,0,12µM,0,0,7.1µM,22µM,?,25µM,?,ELG1 FLuc counter=?;FLuc enzyme=0
CCc1c(C)nc2ccc(Br)cc2c1SCCC#N,0,4.1µM,0,0,7.1µM,16µM,0,?,0,
CS(=O)(=O)N1CCCC(c2nc(-c3ccc(S(=O)(=O)NCc4ccccc4)cc3)no2)C1 (configuration not stated),0,3.66µM,0,0,14.1µM,1.99µM,0,1.99µM,14.1µM,
O=C(Nc1cccc(C(=O)O)c1)/C(=C\c1ccc2c(c1)OCO2)NC(=O)c1ccccc1Cl,0,0,0,-,-,-,-,-,-,
CCN(CC)C[C@@H]1CCCCN1CC(=O)N1c2ccccc2C(=O)Nc2cccnc21,0,-,-,0,-,-,-,-,-,
CCC[C@H](N[C@@H](C)C(=O)N1[C@@H]2CCCC[C@H]2C[C@H]1C(=O)O)C(=O)OCC,0,-,-,0,-,-,-,-,-,
CC(C)(C)OC(=O)NCc1ccc(NC(=O)c2nc[nH]c2C(=O)NCCNC(=O)c2[nH]cnc2C(=O)Nc2ccc(CNC(=O)OC(C)(C)C)cc2)cc1,-,1.3µM,0,-,1.12µM,3.53µM,0,?,?,
O=C(Cc1ccc(OCCCc2ccccc2)cc1)NO,-,-,-,-,-,-,-,-,0,
COc1cc(NC(=O)c2cc([N+](=O)[O-])ccc2NC(=O)CNC2CCCCC2C)cc(OC)c1 (configuration not stated),0,?,0,0,-,-,-,-,-,
